Records with an inconclusive call do not appear. Activity calls are given as the source filed them. How the source made its calls: active means hit-call score of the fitted dose curve at least 0.9, where 1 is the maximum; inconclusive means response in the unintended direction; inactive means score below 0.9.
test system: not listed separately; assay: TOX21_p53_BLA_p5_viability: Viability Assessment in the Tox21 HCT-116 p53 Agonism Beta-lactamase Assay, Phase 5 (AID 2283600)
In short: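 HCT-116 p53 beta-lactamase reporter cells, 4000/well, were exposed to compound (pin transfer, 217-fold dilution) for 16 hours at 37C. Cellular ATP was read by CellTiter-Glo luminescence after 30 min at room temperature.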

| Compound | outcome |
| --- | --- |
| OCCCC1CCCCC1 | inactive |
| CC(C(=O)O)c1ccc2c(c1)[nH]c1ccc(Cl)cc12 (stereo not drawn) | inactive |
| C#CCN(C)CCCOc1ccc(Cl)cc1Cl | inactive |
| C/C=C/C=C/CO | inactive |
| CC1CCc2cc(F)cc3c(=O)c(C(=O)O)cn1c23 (stereo not drawn) | inactive |
| COc1cc(NS(=O)(=O)c2ccc(N)cc2)ncn1 | inactive |
| O=C1OCCN1N=Cc1ccc([N+](=O)[O-])o1 | inactive |
| CCCCCC=CCC1CC(=O)OC1=O (stereo not drawn) | inactive |
| O=[N+]([O-])c1ccccc1Nc1ccccc1 | inactive |
| CCCCCCCCSCC | inactive |
| C[C@@H]1CN(c2c(F)c(N)c3c(=O)c(C(=O)O)cn(C4CC4)c3c2F)C[C@H](C)N1 | inactive |
| CCCCCCCCCCCCCCCC(=O)NCCO | inactive |
| C=CCn1cc[n+](C)c1 | inactive |
| Cc1cc(=O)oc2cc(O)cc(O)c12 | inactive |
| CCCCCCCC | inactive |

biological target: Cellular tumor antigen p53 (Homo sapiens) (UniProt P04637); assay: TOX21_p53_BLA_p4_ratio: Tox21 HCT-116 p53 Agonism Beta-lactamase Assay, Ratio, Phase 4 (AID 2283601)
In short: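 HCT116 cells carrying an inducible beta-lactamase reporter were plated at 4000 cells/well, rested 5 h, then exposed to compounds in DMSO (217-fold dilution) for 16 h at 37C. CCF4-AM substrate was loaded 2 h at room temperature; 460/530 nm emission ratio scored gain-of-signal versus DMSO.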

Chain of Cellular tumor antigen p53 (Homo sapiens) (P04637 whole entry, looked up): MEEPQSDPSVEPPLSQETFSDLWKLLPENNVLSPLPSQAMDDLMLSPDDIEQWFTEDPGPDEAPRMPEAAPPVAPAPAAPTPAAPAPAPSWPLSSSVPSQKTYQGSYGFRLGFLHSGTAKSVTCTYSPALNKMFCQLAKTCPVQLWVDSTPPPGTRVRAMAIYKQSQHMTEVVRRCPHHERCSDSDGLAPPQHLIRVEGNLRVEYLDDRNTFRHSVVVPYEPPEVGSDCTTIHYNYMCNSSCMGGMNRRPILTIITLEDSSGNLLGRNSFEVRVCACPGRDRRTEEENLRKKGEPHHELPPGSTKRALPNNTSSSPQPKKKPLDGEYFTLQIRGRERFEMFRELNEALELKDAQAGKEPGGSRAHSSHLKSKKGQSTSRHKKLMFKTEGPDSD

| Compound | outcome | AC50 |
| --- | --- | --- |
| NC(=O)N[C@@H](CCC(=O)O)C(=O)O | inactive | – |
| CC(C(=O)O)c1ccc2c(c1)[nH]c1ccc(Cl)cc12 (stereo not drawn) | inactive | – |
| C#CCN(C)CCCOc1ccc(Cl)cc1Cl | inactive | – |
| CC(C)(CO)[C@@H](O)C(=O)NCCC(=O)NCCSSCCNC(=O)CCNC(=O)[C@H](O)C(C)(C)CO | inactive | – |
| C/C=C/C=C/CO | inactive | – |
| OC[C@@H](O)C(O)[C@H](O)CO | inactive | – |
| FC(F)(F)C(F)(F)C(F)(F)C(F)(F)C(F)(F)F | inactive | – |
| C[C@]12C=CC(=O)C=C1CC[C@@H]1[C@@H]2[C@@H](O)C[C@@]2(C)[C@H]1CC[C@]2(O)C(=O)COC(=O)CCC(=O)O | inactive | – |
| CN(C)CCC=C1c2ccccc2CSc2ccccc21 | – | 16.6 µM (active) |
| CC1CCc2cc(F)cc3c(=O)c(C(=O)O)cn1c23 (stereo not drawn) | inactive | – |
| CN(C)CCC[C@@]1(c2ccc(F)cc2)OCc2cc(C#N)ccc21 | inactive | – |
| CC[C@@H](C(=O)[C@@H](C)[C@@H](O)[C@H](C)[C@@H]1O[C@@H]([C@@H](CC)C(=O)O)CC[C@@H]1C)[C@H]1O[C@]2(C=C[C@@H](O)[C@]3(CC[C@@](C)([C@H]4CC[C@](O)(CC)[C@H](C)O4)O3)O2)[C@H](C)C[C@@H]1C | inactive | – |
| COc1cc(NS(=O)(=O)c2ccc(N)cc2)ncn1 | inactive | – |
| CN1CCCCC1CCN1c2ccccc2Sc2ccc(S(C)=O)cc21 (stereo not drawn) | inactive | – |
| O=C1OCCN1N=Cc1ccc([N+](=O)[O-])o1 | inactive | – |
| O=C(O)[C@H](CC(=O)N1C[C@H]2CCCC[C@H]2C1)Cc1ccccc1 | inactive | – |
| CCCCCC=CCC1CC(=O)OC1=O (stereo not drawn) | inactive | – |
| O=[N+]([O-])c1ccccc1Nc1ccccc1 | inactive | – |
| CCN(CC)CCOC(=O)c1ccc(N)cc1Cl | inactive | – |

| Compound | outcome | AC50 |
| --- | --- | --- |
| CC1(C)[C@H](C(=O)O)N2C(=O)C[C@H]2S1(=O)=O | inactive | – |
| c1ccc2c(c1)OCC(CN1CCCCC1)O2 (stereo not drawn) | inactive | – |
| CCCCCCCCSCC | inactive | – |
| COC(=O)CCCCCCCCC(=O)OC | inactive | – |
| C[C@@H]1CN(c2c(F)c(N)c3c(=O)c(C(=O)O)cn(C4CC4)c3c2F)C[C@H](C)N1 | inactive | – |
| CCCCCCCCCCCCCCCC(=O)NCCO | inactive | – |
| CC12CCC(C1)C(C)(C)C2=O (stereo not drawn) | inactive | – |
| CN1CCC(=C2c3ccccc3C=Cc3ccccc32)CC1 | inactive | – |
| C=CCn1cc[n+](C)c1 | inactive | – |
| CC(=O)N[C@@H]([C@@H](O)[C@H](O)[C@H](O)CO)[C@@H](O)CC(=O)C(=O)O | inactive | – |
| NC[C@@H]1O[C@H](O[C@H]2[C@@H](O)[C@H](O[C@@H]3[C@@H](O)[C@H](N)C[C@H](N)[C@H]3O[C@H]3O[C@H](CO)[C@@H](O)[C@H](O)[C@H]3N)O[C@@H]2CO)[C@H](N)[C@@H](O)[C@@H]1O | inactive | – |
| Cc1cc(=O)oc2cc(O)cc(O)c12 | – | 41.7 µM (active) |
| C=CCSCC1Nc2cc(Cl)c(S(N)(=O)=O)cc2S(=O)(=O)N1 (stereo not drawn) | inactive | – |
| Cc1cccc([N+](=O)[O-])c1C(=O)O | inactive | – |
| CC(C)OC(=O)Nc1ccc2nc(-c3cscn3)[nH]c2c1 | – | 1.09 µM (active) |
| CC(C)c1ccccc1 | inactive | – |
| Oc1cc(O)c(Cl)cc1Cl | inactive | – |
| CN(C)c1ccc(CCO)cc1 | inactive | – |
| CCCCCCCC | inactive | – |
